DAX1 inh-1 – inhibitors of human orphan nuclear receptor DAX1 (NR0B1) | 0.99% of 340,000 active | HEK293 Gal4-DAX1 luciferase reporter, luminescence | AID 504766 | inhibition, % at 6.75 µM;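 active means inhibition above the mean over all tested compounds plus 3 SD, cut at about 4.2% in these data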;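 further: inhibition shows as a rise in luminescence from relieved DAX1 repression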
hgDAF-12 ag – hgDAF-12 agonism, primary luciferase screen; AID 687014; HEK293 GAL4-hgDAF12 UAS-luciferase reporter, agonist luminescence; normalized to butyrate control; 1.8% of 370,000 active; activation, % at 6.8 µM;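 active means activation above a cutoff set at the mean of all screened compounds plus 3 SD, cut at about 10% in these data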
ssDAF-12 act – S. stercoralis DAF-12 activation, primary screen; HEK293 ssDAF-12/GRIP1 lit1-tk-luc reporter, luminescence; % of 3 µM dafachronic acid response; activation, % at 6.8 µM; 1% of 370,000 active;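 active means activation above the mean over all tested compounds plus 3 SD, cut at about 0.9% in these data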
hcDAF-12 act – activators of H. contortus DAF-12 nuclear receptor | 1.4% of 370,000 active | AID 652067 | HEK293 hcDAF-12 lit1-tk-luc reporter, luminescence; 0% DMSO, 100% Δ7-dafachronic acid | activation, % at 6.8 µM;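 active means activation above the mean of all tested compounds plus 3 SD, cut at about 5.5% in these data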
DAX1 inh-2 – DAX1 (NR0B1) inhibition, primary screen; HEK293T StAR-luciferase reporter, SF-1/DAX-1 repression relief; inhibition, % at 6.8 µM; 1.1% of 370,000 active;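 active means inhibition above the mean over all tested compounds plus 3 SD, cut at about 3.6% in these data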;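 further: higher inhibition means more luminescence from relief of DAX-1 repression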
AHR act – activators of human aryl hydrocarbon receptor; P35869; AHR-responsive luciferase reporter cells, luminescence; activation, % at 5 µM; 2.5% of 320,000 active; in the data active means activation above about 47%
AHR act confirm – human AHR activation, confirmation. shares compounds with AHR act. human cells, AHR-responsive luciferase reporter, luminescence. activation, % at 9 µM. 87% of 2,300 active. AID 2845; in the data active means activation above about 49%;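 further: HepG2 hepatoma cells carrying a DRE-driven firefly luciferase reporter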
PXR act counter – counter-screen for AHR activators: human PXR activators; shares compounds with AHR act; AID 434939; 88% of 2,300 active; activation, % at 11.6 µM; cell-based PXR reporter, luciferase luminescence; in the data active means activation above about 11%;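 further: human hepatoma DPX-2 cells expressing full-length human PXR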
A number is an active result; 0 = inactive; - = not tested or not shown. Compounds with a hit are over-represented: about 5.7% of the library has one in this group of screens.

SMILES	DAX1 inh-1	hgDAF-12 ag	ssDAF-12 act	hcDAF-12 act	DAX1 inh-2	AHR act	others
C=CCc1ccccc1OCCOc1ccc([N+](=O)[O-])cc1/C=N/NC(N)=O	0	0	0	0	0	111	AHR act confirm=90;PXR act counter=35
COc1ccccc1-n1c(SCC(=O)OC(C)C)nc2cccnc21	0	0	0	0	0	0
CCOC(=O)C1=C(COC(=O)c2ccc3ccccc3c2O)NC(=O)NC1C (stereo unspecified)	0	0	0	0	0	0
CCN(CC(=O)Nc1ccc(OC)cc1)C(=O)c1ccc(N2C(=O)CCC2=O)cc1	0	0	0	0	0	0
CC(C)C[C@H]1CN([C@@H](Cc2ccccc2)CN2CCC[C@H]2CN2C(=O)C(=O)NC[C@@H]2Cc2ccccc2)C(=O)C(=O)N1CC1CCCCCC1	-	0	0	0	0	-
Cc1c(C(=O)N/N=C/c2ccc(-c3ccccc3[N+](=O)[O-])o2)sc(N)c1C#N	0	0	0	0	0	133	AHR act confirm=163;PXR act counter=50
Cn1nccc1C(=O)N(CCN1CCCCC1)CC1CCCN(C2CCCC2)C1 (stereo unspecified)	0	0	0	0	0	0
C[C@H]1[C@@H](c2ccccc2)Oc2ccc(Cl)cc2S(=O)(=O)N1Cc1ccc(Cl)cc1	-	0	0	0	0	-
COc1cccc(/C=N/Nc2nc(-c3cccnc3)nc3ccccc23)c1	0	0	0	0	0	93	AHR act confirm=54;PXR act counter=18
CCOc1ccccc1/C=C/C(=O)c1ccc(Cl)cc1	0	0	0	0	0	70
CC(=O)c1cccc(CN2CCCCC2C(=O)Nc2ccc(Oc3ccccc3)nc2)c1 (stereo unspecified)	0	0	0	0	0	0
Cc1ccc(Sc2ccc(CN3CCCC3)cc2[N+](=O)[O-])cc1	0	0	0	0	0	0
CCCCC[C@H](O)/C=C/[C@@H]1[C@H]2C/C(=C/CCCC(=O)O)O[C@H]2C[C@H]1O	-	0	0	0	0	-
CC(=O)c1cccc(Nc2nc(-c3sc(C)nc3C)cs2)c1	0	0	0	0	0	0
c1csc(C2Nc3ccccc3-c3nc4ccccc4n32)c1 (stereo unspecified)	0	0	0	0	0	133	AHR act confirm=0;PXR act counter=112
COc1ccc(OC)c(NC(=O)c2cnc3n(c2=O)CCS3)c1	0	0	0	0	0	50.4
CCN(CC)C(=O)C1=C(C)N(CCC2=CCCCC2)C(=O)C(CC(=O)NCCCN(C)C)C1 (stereo unspecified)	0	0	0	0	0	-
COc1cc(NC(=S)Nc2cccnc2)cc(OC)c1	0	0	0	0	0	116.3	AHR act confirm=65.5;PXR act counter=23.5
CCc1ccc(OCC(=O)N/N=C(\C)c2ccc(-n3ccnc3)cc2)cc1	0	0	0	0	0	0
CCCC1CCC2(CC1)CCC2OC(=O)Nc1c(OC)cccc1OC (stereo unspecified)	-	0	0	0	-	-
O=C(CCn1nnc2ccccc21)N1CCN(c2ccccc2)CC1	0	0	0	0	0	0
CCn1c2ccccc2c2cc(NC(=O)CSc3nnc(C4CC4)n3Cc3ccco3)ccc21	0	0	0	0	0	112	AHR act confirm=56;PXR act counter=171
O=C1CCC(C(=O)Nc2cc(C(F)(F)F)ccc2-n2cncn2)=NN1	0	0	0	0	0	0
CCc1ccc(NC(=O)CSc2nc(=O)n(CCN(C)C)c3c2CCCC3)cc1	0	0	0	0	0	0
C=CCNc1nnc(-c2ccncc2)s1	0	0	0	0	0	0
SMILES	DAX1 inh-1	hgDAF-12 ag	ssDAF-12 act	hcDAF-12 act	DAX1 inh-2	AHR act	others
CC(=O)C1=C(C)N(Cc2ccc(F)cc2)C(=S)NC1c1cccc(Cl)c1 (stereo unspecified)	-	0	0	0	0	-
COc1ccc2c(c1)C=C(C(=O)OCc1cccnc1)CO2	0	0	0	0	0	0
O=c1cc(-c2ccccc2)[nH]c2cc(Cl)ccc12	0	0	0	0	0	96.1	AHR act confirm=64.5;PXR act counter=22.6
COc1ccc(OC)c2nc(-c3cccnc3)ccc12	0	0	0	0	0	93	AHR act confirm=143;PXR act counter=22
COc1ccc(C(=O)Nc2c(O)ccc3ccccc23)cc1	0	0	0	0	0	79.4	AHR act confirm=66.7;PXR act counter=0
CCN(CC(=O)N1CCOCC1)S(=O)(=O)c1ccccc1	0	0	0	0	0	0
Cn1cccc1/C=N/n1c(-c2ccc(Cl)cc2)n[nH]c1=S	0	0	0	0	0	89	AHR act confirm=81;PXR act counter=25
O=C(NC(=S)Nc1sc2c(c1C(=O)O)CCCC2)c1ccccc1	0	0	0	0	0	81	AHR act confirm=112;PXR act counter=16
O=C(NCc1cc(Br)cc(Br)c1OC(=O)c1ccccc1[N+](=O)[O-])c1ccccc1	0	0	0	0	0	0
C[C@H]1[C@H](c2ccccc2)Oc2cccc(NCCc3ccccc3)c2S(=O)(=O)N1Cc1cccc(F)c1	-	0	0	0	0	-
CC(OC(=O)CCC(=O)c1cccs1)C(=O)Nc1ccccc1[N+](=O)[O-] (stereo unspecified)	0	0	0	0	0	0
Cc1c(CCC(=O)NCC(=O)O)c(=O)oc2cc3occ(-c4ccccc4)c3cc12	0	0	0	0	0	-
CCN(CC(=O)Nc1ccc(C)c(S(=O)(=O)N2CCOCC2)c1)Cc1ccccc1	0	0	0	0	0	0
O=c1c(-c2ccccc2)n[nH]c2ccccc12	0	10.5	0	0	0	117.2	AHR act confirm=81.2;PXR act counter=25.7
CCC(Oc1ccccc1OC)C(=O)Nc1ccc2c(c1)OCO2 (stereo unspecified)	0	0	0	0	0	115.4	AHR act confirm=114.8;PXR act counter=56.1
CC(C)c1ccc(NC(=S)Nc2cccc3ccccc23)cc1	0	0	0	0	0	90	AHR act confirm=90;PXR act counter=81
Brc1ccc2ncnc(Nc3ccc(N4CCOCC4)cc3)c2c1	0	0	0	0	0	91.6	AHR act confirm=63.2
C=C(C)COc1ccc(-c2[nH]ncc2Oc2ccccc2OC)c(O)c1	0	0	0	0	0	98	AHR act confirm=55;PXR act counter=66
Cc1ccc(C)c(-c2nnc(NC(=O)Cc3ccc(F)cc3)o2)c1	0	-	-	-	-	0
COC(=O)c1[nH]c2ccc(Br)cc2c1NC(=O)CN1CCCc2ccccc21	0	0	0	0	0	48
CCc1nc2c(OCCc3cccc(OC)c3)cccn2c1N(C)C(=O)c1ccc(OC)cc1	-	0	0	0	0	-
Cc1ccc2c(c1)N(CC(=O)NCCCN1CCN(C)CC1)C(=O)CO2	0	0	0	0	0	0
COc1ccc(-c2oc3ccc(N4CCOCC4)cc3c2C#Cc2ccc(N)cc2)cc1	0	0	0	0	0	95	AHR act confirm=52
O=C(Cc1coc2ccc3ccccc3c12)Nc1nccs1	0	0	0	0	0	79	AHR act confirm=93;PXR act counter=22
CC1CCN(C(=O)CCc2nnc3ccc(NCCCN4CCCC4=O)nn23)CC1	0	0	0	0	0	0
COc1cc(C(=O)N/N=c2/sc3ccccc3n2C)cc(OC)c1OC	0	0	0	0	0	171	AHR act confirm=82;PXR act counter=56
COc1ccc(OC)c(NC2=NC3(CCCC3)N=C(N)N2)c1	0	0	0	0	0	83.6	AHR act confirm=61.2;PXR act counter=10.9
COc1ccc(NC(=O)c2ccc3nc[nH]c3c2)cc1	0	0	0	0	0	80	AHR act confirm=79;PXR act counter=19
COc1ccc(-c2nnc(SCC(=O)Nc3ccccc3OC)o2)cc1	0	0	0	0	4.3	0

Bioassay records: PubChem BioAssay, The Scripps Research Institute Molecular Screening Center
